Screening data as filed in PubChem BioAssay.
IEC-6 tox – IEC-6 cytotoxicity, counter-screen for KLF5 inhibitors. luminescence viability. inhibition, % at 5 µM. 290,000 compounds, 0.78% hits; in the data active = inhibition above about 22%;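 note: 0% = plate median of test compound wells and 100% = cytotoxic reference compound wells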
Ba/F3 V617F tox – reduce viability of Ba/F3 cells dependent on JAK2V617F | AID 1446 | 220,000 compounds, 1.1% hits | Ba/F3 EpoR-JAK2V617F viability, ATP luminescence | inhibition, % at 5.6 µM;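 active = inhibition above the campaign mean plus 3 SD over all tested compounds, cut at about 24% in these data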;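 note: cytokine-independent growth of Ba/F3 cells driven by EpoR plus mutant JAK2; 0% = DMSO-treated cells and 100% = JAK inhibitor I control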
KLF5 inh – kruppel-like factor 5 inhibition; DLD-1 KLF5 promoter-luciferase reporter, luminescence; 290,000 compounds, 0.23% hits; inhibition, % at 5 µM;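 active = inhibition above a per-plate limit of that plate's mean compound inhibition plus 3 SD, cut at about 60% in these data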;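 note: 0% = DMSO wells and 100% = LY294002 at 200 µM; higher means less KLF5 promoter-driven luciferase light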
BaF3 parental – reduces parental Ba/F3 cell viability, JAK2V617F counter-screen; CellTiter-Glo ATP luminescence; inhibition, % at 5.6 µM; 220,000 compounds, 1.1% hits; AID 1486;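 active = inhibition above a per-campaign cutoff, the mean inhibition of all tested compounds plus 3 SD, cut at about 27% in these data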;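 note: 0% = DMSO wells and 100% = JAK Inhibitor I control wells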
APP transl inh – APP translation inhibition; AID 1285; 190,000 compounds, 0.82% hits; inhibition, % at 2 µM; SH-SY5Y APP 5'UTR-luciferase reporter, luminescence;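 active = inhibition above a set limit, derived from the sample mean plus 3 SD, cut at about 45% in these data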
The depositor's hits bear a star; / = no result given. Most compounds without a hit are left out; they make up all but 1.8% or so of the library.

SMILES | IEC-6 tox | Ba/F3 V617F tox | KLF5 inh | BaF3 parental | APP transl inh
Cc1cccc(N2CC(O)(c3cccs3)[N+]3=C2CCCCC3)c1 (stereo not drawn) | -1 | 30* | -25 | 52* | 1
COc1ccc(OC)c(C2(O)CSC(=Nc3cccnc3)N2Cc2ccco2)c1 (stereo not drawn) | 6 | 6 | -6 | 11 | 6
CCCOc1ccc(C(=O)C(c2ccccc2)N2CCOCC2)cc1 (stereo not drawn) | 2 | -1 | -17 | 4 | 4
CC(C)NC(=S)n1cc(C(=O)c2cc(Cl)cc(Cl)c2O)cn1 | -4 | / | -15 | / | /
O=C(Nc1ccccc1Cl)N1CCN(c2ccccn2)CC1 | -6 | 2 | -33 | 6 | 2
C(=N\Nc1nc(Nc2ccccc2)nc(Nc2ccccc2)n1)/c1cccnc1 | 29* | -1 | 7 | 12 | -6
COc1ccc(CCNC(=S)N2CCC(C(=O)c3ccc(F)cc3)CC2)cc1OC | 5 | -3 | -10 | -2 | 48*
Cc1ccc(/C=N/NC(=O)CC2N=C(Cc3ccccc3)NNC2=O)cc1 (stereo not drawn) | -4 | -3 | -14 | 2 | -2
CC1=NNC(=O)C1CCC(=O)N/N=C/C(Br)=C/c1ccccc1 (stereo not drawn) | 2 | -1 | 20 | 2 | 82*
O=C(CSCc1cc(=O)n2nc(C3CC3)sc2n1)Nc1ccc(F)cc1 | 5 | / | 5 | / | /
CC1C(=O)NN=C1C(=O)N/N=C/c1ccco1 (stereo not drawn) | 6 | 5 | -14 | 4 | 72*
COc1ccc2c(c1)c1ccc3c(c1n2C)C(=O)C=CC3=O | 6 | 58* | -41 | 35* | /
CCOC(=O)[C@H]1NN=C(C(=O)OC)[C@@H]1c1ccccc1 | 0 | 0 | -6 | 4 | 5
COc1ccc(N2CCc3c(C)nc4c(OC)cccc4c32)cc1 | 70* | 87* | 57 | 78* | 86*
O=C1C(Nc2cccc(O)c2)=C(N2CCCCC2)C(=O)c2ccccc21 | -4 | 87* | -34 | 99* | -5
CN(c1ccccc1)c1nc(N)c([N+](=O)[O-])c(N2CCOCC2)n1 | 2 | 0 | -19 | -3 | /
CCN(Cc1ccccc1)S(=O)(=O)c1ccc(C(=O)Nc2nnc(C)o2)cc1 | 17 | / | 42 | / | /
Cc1cccc(NC2=NC3(CCCCC3)N=C(N)N2)c1C | -1 | -2 | -10 | 6 | -7
CCOC(=O)/C(C#N)=N/Nc1c(C)n(C)n(-c2ccccc2)c1=O | -2 | 0 | -47 | 7 | 9
Cc1ccccc1OCCC(=O)OCC(=O)c1c(N)n(CC(C)C)c(=O)n(C)c1=O | 5 | / | -6 | / | /
COc1cc(CNn2cnnc2)ccc1OCC(=O)NC1CCCCC1 | 6 | -2 | -27 | 1 | 64*
COCCNc1nc2c(c(=O)n(C)c(=O)n2C)n1Cc1cccc(C(F)(F)F)c1 | -6 | 59* | -59 | 60* | -1
O=C(CSc1nnc2ccccn12)NCCc1ccc(Cl)cc1 | 6 | -1 | -9 | 1 | -67
Cc1cc(C(F)(F)F)c(C#N)c(SCC(=O)Nc2nc3ccccc3s2)n1 | 5 | 1 | -36 | 1 | -180
O=C(CSc1nc2ccccc2c(=O)[nH]1)Nc1ccccc1O | -1 | / | -41 | / | /
SMILES | IEC-6 tox | Ba/F3 V617F tox | KLF5 inh | BaF3 parental | APP transl inh
S=C1SCN(Cc2ccccc2)CN1Cc1ccccc1 | -4 | / | -3 | / | /
CC(Cn1cnc2ccccc21)C(=O)O (stereo not drawn) | -3 | -4 | -32 | 4 | 56*
O=C(Nc1ccc([N+](=O)[O-])cc1)Nc1nc(-c2ccc(Cl)s2)cs1 | -10 | -2 | 6 | 4 | 56*
Oc1c(CN2CCCCC2)cc(COCc2ccccc2)c2cccnc12 | 2 | 89* | 48 | 99* | 85*
O=C(Nc1ccc([N+](=O)[O-])cc1)C(=O)Nc1cccc(C(=O)O)c1 | 10 | 7 | 81* | 9 | /
O=C(N/N=C/c1ccc(O)c(O)c1)c1ccc(CSc2cccc3cccnc23)cc1 | 5 | 62* | -36 | 27* | 6
CC(C)Oc1ncnc2c1[nH]c1ccccc12 | 6 | 0 | -35 | 36* | /
CCOc1ccc(-c2cc(CCCC(=O)Nc3cccc(OC)c3)no2)cc1 | 4 | -4 | 2 | 0 | 80*
Cc1cc(/C=c2/sc3nc4ccccc4n3c2=O)c(C)n1-c1ccccn1 | 5 | -1 | 28 | 0 | 60*
CC(C)C[C@@H](CC#N)N1CCN(Cc2ccccc2)CCC1=O | -8 | / | -8 | / | /
CC1=CC(=O)C=C(C)C1=NOS(=O)(=O)c1ccccc1 | 7 | 76* | 0 | 48* | 80*
OCC1(CCc2ccccc2)CCN(Cc2cccn2-c2cccnc2)CC1 | 1 | -5 | -10 | 1 | -1
O=C(Nc1nc(-c2ccccc2)cs1)c1ccccc1NS(=O)(=O)c1ccc(F)cc1 | 13 | 23 | 21 | 46* | -2
Fc1cc(F)cc(NC(=S)N2CCN(c3ncccn3)CC2)c1 | 3 | 36* | -1 | 27* | 5
c1ccc(-c2c[nH]c3[n+]2CCCCC3)cc1 | 0 | 3 | -21 | 6 | 7
COc1cccc(C2CC(c3cccs3)=NN2C(=O)CSc2nc3c(cnn3-c3ccc(F)cc3)c(=O)[nH]2)c1OC (stereo not drawn) | -5 | -3 | -3 | 1 | 55*
CCOC(=O)c1c(C)nc2sc(C(N)=O)c(N)c2c1-c1ccc(OC)cc1 | 0 | -4 | -13 | -1 | 64*
CCC(C)(CC(=O)Nc1nccs1)c1ccccc1 (stereo not drawn) | -3 | / | -8 | / | /
Cc1cc(C)cc(NC(=O)Nc2c(Br)cnn2C)c1 | 1 | / | -21 | / | /
CNS(=O)(=O)c1cc(S(=O)(=O)NC)c2cccc3c2c1NC3=O | 4 | / | -4 | / | /
COc1cc([N+](=O)[O-])cc(/C=N/NC(=O)c2ccc(NC(=O)c3ccc(C)cc3)cc2)c1O | -5 | -1 | -7 | 1 | 87*
O=[N+]([O-])c1ccc(/C=N/N=C/c2ccc([N+](=O)[O-])o2)o1 | 5 | 3 | -46 | -2 | 94*
COc1ccc(-n2c(-c3ccccc3)c[n+]3c2CCC3)cc1 | 2 | 75* | -25 | 63* | /
CCCSc1cc(NCCOC(=O)CCC)c([N+](=O)[O-])c2nonc12 | -1 | -3 | 0 | 4 | 11
COc1cc(C2=NOC(C(=O)NCc3cccs3)C2)cc(OC)c1OC (stereo not drawn) | 21 | 82* | 42 | 77* | /
SMILES | IEC-6 tox | Ba/F3 V617F tox | KLF5 inh | BaF3 parental | APP transl inh
O=C(NCCOC12CC3CC(CC(C3)C1)C2)c1cccc(Br)c1 | 1 | -3 | -2 | 1 | -18
COc1cccc(OC)c1NC(=O)C1CCCN1C(=O)Nc1ccccc1F (stereo not drawn) | 5 | / | -21 | / | /
CC(C)(C)c1nnc(N/N=C/c2ccccc2)n(N)c1=O | -14 | -2 | 0 | 6 | -8
CC1CCC2(CC1)NC(=O)N(CC(=O)c1cn(CCC#N)c3ccccc13)C2=O (stereo not drawn) | -3 | 0 | 9 | 1 | /
CCn1c(=N)n(CC(=O)C(C)(C)C)c2ccccc21 | 0 | -5 | -13 | -2 | 64*
COc1ccc(CC(=O)Nc2ccc(-c3cn4ccccc4n3)cc2)cc1 | 5 | -3 | -85 | 3 | 58*
Cc1ccn2c(Nc3ccccc3)c(-c3ccccn3)nc2c1 | -2 | 4 | -38 | 7 | 59*
NNC(=O)c1cc2c(s1)CCCCCC2 | 7 | -3 | -2 | 5 | 70*
